# Experimental data from PubChem BioAssay.
# “And” between values parts separate entries of the source, which are not always exact repeats. Equal entries are not always repeated. Records with an inconclusive call do not appear. Where a structure was tested more than once in an assay, its records may differ in their call. The source made the active and inactive calls.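 Rule for the calls, unless noted: active = normalized viability below 100% at a tested concentration; inactive = the rest.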
# What was measured:
# [1] = viability loss in pontine glioma line – cell-based, SU-DIPG-XXV, MIPE5.0, CellTiter-Glo, qHTS, dose response (AID 1347065; cut-off not given, nearly all actives have AC50 up to about 26 µM;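 note: cells exposed to compound for 48 hours before ATP readout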); details: CellTiter-Glo ATP luminescence
# [2] = growth inhibition of DIPG cells – cell-based, MIPE4.0 library, CellTiter-Glo luminescence, qHTS (AID 1347066; cut-off not given, nearly all actives have AC50 up to about 30 µM;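 note: cells exposed to compound for 48 hours before readout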); details: SU-DIPG-VI viability, CellTiter-Glo ATP luminescence
# [3] = growth inhibition of DIPG cells – cell-based, MIPE5.0 library, qHTS (AID 1347068; cut-off not given, nearly all actives have IC50 up to about 30 µM); details: SU-DIPG-XXV viability
# [4] = blockers of cellular phospholipid synthesis – cell-based, LOPAC library, screen 4, primary screen (AID 1347384; call rule not given here); details: animal cells, phospholipid biosynthesis inhibition screen; at 10 µM
# [5] = MELAS cybrid and Rieske KO viability enhancers – cell-based, MELAS cybrids, Rieske KO mouse fibroblasts, CellTiter-Glo, primary screen (AID 1508586;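 active = mean z-score across replicates of 1.96 or higher in either the MELAS or the Rieske mutant cell line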;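 note: z relative to plate mean and SD of compound and empty wells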); details: low glucose
# [6] = galactose survival enhancers in mitochondrial complex I cybrids – cell-based, galactose medium, ATP luminescence, primary screen (AID 1645843;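 active = z-score of at least 1.8 in each of two replicates, scored against plate mean and spread of sample wells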;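 note: positive z means more ATP and so rescue of galactose-driven cybrid death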); details: complex I mutant cybrid cells, 72 h, stronger effect = higher value
# [7] = compounds altering HSF1 focus formation in cells – imaging, Selleck Cancer Library (AID 1347162; in the data active = plate-normalised HSF1 focus index below about 0.46); details: human cells, HSF1 nuclear foci imaging, at 10 µM; SSMD: measured here: HSF1 foci SSMD mean; cell count: measured here: cell number; plate-normalised HSF1 focus index: stronger effect = lower value
# [8] = drug combination growth inhibition, ovarian cancer – cell-based, oncology-focused library, rucaparib conditional, profiling panel (AID 1508598); details: patient-derived ovarian cancer cells, CellTiter-Glo viability, 144 h, stronger effect = lower value
# [9] = biological target: NAD(+) hydrolase SARM1 (Homo sapiens) (UniProt Q6SZW1); experiment: blocking NAD cleavage by SARM1 SAM-TIR – cell lysate, NAD-Glo luminescence (AID 1508614;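 active = compound whose remaining NAD level is above about 45 nM, limit read from the data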;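 note: higher remaining NAD means stronger inhibition of SARM1 NADase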); details: SAM-TIR HEK293T lysate NADase, at 1 µM, stronger effect = higher value
# [10] = biological target: Mitogen-activated protein kinase 7 (Homo sapiens) (UniProt Q13164); experiment: Gal4-ERK5 driven luciferase induction – cell-based, HTS, primary screen (AID 1508626;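 active = luciferase signal above three times the same-plate solvent-only control wells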;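 note: luciferase driven by Gal4-ERK5 fusion binding five Gal4 sites before minimal TATA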); details: HeLa Gal4-ERK5 transactivation, 18 h, at 5 µM, stronger effect = higher value
# [11] = growth inhibition, single agent or in combination, cell-based, chromothripsis tumors, cisplatin or BGB combos (AID 1671449; in the data active = inhibition above about 80%;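 note: cells exposed for 96 hours; 0% = vehicle DMSO and 100% = killing by high DMSO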); details: LFS_MB_P medulloblastoma cells
# [12] = growth inhibition, single agent and combos, cell-based, chromothripsis tumors, cisplatin or BGB combos (AID 1671450; in the data active = inhibition above about 80%;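 note: cells exposed to compound for four days; 0% = vehicle DMSO and 100% = cell killing by high DMSO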); details: HDN33 neuroblastoma cells, stronger effect = higher value
# [13] = growth inhibition, single agents and combos, ICB984, cell-based, cisplatin or BGB combos, synergistic combos for chromothripsis tumors (AID 1671451; call rule not given here;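 note: cells exposed for 96 hours before readout; 0% = vehicle DMSO and 100% = killing by high DMSO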); details: ICB984 medulloblastoma cells, drug combinations, stronger effect = higher value
# [14] = growth inhibition, single agents and combos, LFS_MB_1R, cell-based, cisplatin or BGB combos, synergistic combos for chromothripsis tumors (AID 1671452; in the data active = inhibition above about 80%;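 note: cells exposed for 96 hours before readout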); details: LFS_MB_1R medulloblastoma cells, stronger effect = higher value
# [15] = measured here: combination with BGB IC40, at 0.05 µM
# Chain of NAD(+) hydrolase SARM1 (Homo sapiens) (Q6SZW1 whole entry, looked up, the tested form may be a part): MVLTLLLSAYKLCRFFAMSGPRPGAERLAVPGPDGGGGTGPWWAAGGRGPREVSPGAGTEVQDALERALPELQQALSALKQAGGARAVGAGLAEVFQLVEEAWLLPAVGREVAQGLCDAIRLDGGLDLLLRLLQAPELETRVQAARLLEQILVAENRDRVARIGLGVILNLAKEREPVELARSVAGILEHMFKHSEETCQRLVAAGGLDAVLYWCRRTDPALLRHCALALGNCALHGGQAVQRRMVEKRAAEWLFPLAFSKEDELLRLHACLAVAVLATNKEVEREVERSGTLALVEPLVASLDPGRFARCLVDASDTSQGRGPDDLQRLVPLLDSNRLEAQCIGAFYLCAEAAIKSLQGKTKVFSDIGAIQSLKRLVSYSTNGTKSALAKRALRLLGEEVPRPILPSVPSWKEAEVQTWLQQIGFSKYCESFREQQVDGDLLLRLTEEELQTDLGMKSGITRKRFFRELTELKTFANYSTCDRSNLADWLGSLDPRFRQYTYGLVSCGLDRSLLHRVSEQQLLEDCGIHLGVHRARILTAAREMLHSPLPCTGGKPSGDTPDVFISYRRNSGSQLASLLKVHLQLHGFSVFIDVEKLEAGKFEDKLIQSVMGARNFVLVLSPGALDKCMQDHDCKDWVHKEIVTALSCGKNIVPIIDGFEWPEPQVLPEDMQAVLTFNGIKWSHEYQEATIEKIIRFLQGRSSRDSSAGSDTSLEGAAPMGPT
# Chain of Mitogen-activated protein kinase 7 (Homo sapiens) (Q13164 whole entry, looked up, the tested form may be a part): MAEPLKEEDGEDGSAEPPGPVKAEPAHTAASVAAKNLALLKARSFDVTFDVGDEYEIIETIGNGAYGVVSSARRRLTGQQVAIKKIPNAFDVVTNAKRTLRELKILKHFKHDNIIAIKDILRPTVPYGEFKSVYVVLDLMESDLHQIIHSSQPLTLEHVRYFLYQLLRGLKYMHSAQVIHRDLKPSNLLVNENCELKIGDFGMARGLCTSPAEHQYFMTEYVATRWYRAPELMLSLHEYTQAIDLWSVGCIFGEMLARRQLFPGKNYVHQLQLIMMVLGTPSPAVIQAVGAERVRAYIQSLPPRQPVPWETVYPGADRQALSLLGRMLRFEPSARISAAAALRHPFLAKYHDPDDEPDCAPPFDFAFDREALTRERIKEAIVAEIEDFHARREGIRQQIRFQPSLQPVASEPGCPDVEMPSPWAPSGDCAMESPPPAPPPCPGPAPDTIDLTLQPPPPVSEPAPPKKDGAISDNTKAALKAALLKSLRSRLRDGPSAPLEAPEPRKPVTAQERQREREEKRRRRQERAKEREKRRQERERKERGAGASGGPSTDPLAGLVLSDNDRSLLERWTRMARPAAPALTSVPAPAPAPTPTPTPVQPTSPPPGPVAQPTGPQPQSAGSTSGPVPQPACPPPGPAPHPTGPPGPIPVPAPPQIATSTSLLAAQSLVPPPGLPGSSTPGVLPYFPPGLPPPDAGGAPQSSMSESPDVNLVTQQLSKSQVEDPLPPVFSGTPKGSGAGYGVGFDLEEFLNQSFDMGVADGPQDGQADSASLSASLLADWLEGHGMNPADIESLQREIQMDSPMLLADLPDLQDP
smiles,measurement,setting,value
CN(CCOc1ccc(NS(C)(=O)=O)cc1)CCc1ccc(NS(C)(=O)=O)cc1,outcome,[1],inactive
same,outcome,[2],inactive
same,outcome,[3],inactive
same,outcome,[4],inactive
same,z-score,"[5]; MELAS cybrid survival, CellTiter-Glo 48 h, stronger effect = higher value",-0.0974 (inactive) and 0.133 (inactive) and -0.631 (inactive)
same,z-score,"[5]; Rieske KO mouse fibroblast survival, CellTiter-Glo 72 h",-0.727 and -0.208 and -0.315
same,z-score,[6],0.355 (inactive) and 0.06 (inactive) and 0.77 (inactive)
Cc1ccc(NC(=O)c2ccc(CN3CCN(C)CC3)cc2)cc1Nc1nccc(-c2cccnc2)n1,AC50,[1],23.5 µM (active)
same,outcome,[2],inactive
same,SSMD,[7],2.47
same,cell count,[7],6720
same,plate-normalised HSF1 focus index,[7],1.13 (inactive)
same,viability,"[8]; at 0.000305 µM, OCI-C5x cells, with rucaparib 10 µM, 100% = cells with rucaparib alone",112% (inactive) and 107% (inactive)
same,viability,"[8]; at 0.000305 µM, OCI-C5x cells, without rucaparib",107% (inactive) and 98.4% (active)
same,viability,"[8]; at 0.000305 µM, OCI-P5x cells, with rucaparib 20 µM, 100% = cells with rucaparib alone",97.9% (active) and 85.2% (active)
same,viability,"[8]; at 0.000305 µM, OCI-P5x cells, without rucaparib",98.1% (active) and 85.5% (active)
same,viability,"[8]; at 0.00122 µM, OCI-C5x cells, with rucaparib 10 µM, 100% = cells with rucaparib alone",109% (inactive) and 103% (inactive)
same,viability,"[8]; at 0.00122 µM, OCI-C5x cells, without rucaparib",106% (inactive) and 98.3% (active)
same,viability,"[8]; at 0.00122 µM, OCI-P5x cells, with rucaparib 20 µM, 100% = cells with rucaparib alone",95.4% (active) and 92.7% (active)
same,viability,"[8]; at 0.00122 µM, OCI-P5x cells, without rucaparib",96.8% (active) and 89.4% (active)
same,viability,"[8]; at 0.00488 µM, OCI-C5x cells, with rucaparib 10 µM, 100% = cells with rucaparib alone",113% (inactive) and 114% (inactive)
same,viability,"[8]; at 0.00488 µM, OCI-C5x cells, without rucaparib",108% (inactive) and 102% (inactive)
same,viability,"[8]; at 0.00488 µM, OCI-P5x cells, with rucaparib 20 µM, 100% = cells with rucaparib alone",92.2% (active) and 93.1% (active)
same,viability,"[8]; at 0.00488 µM, OCI-P5x cells, without rucaparib",99.4% (active) and 94.5% (active)
same,viability,"[8]; at 0.0195 µM, OCI-C5x cells, with rucaparib 10 µM, 100% = cells with rucaparib alone",120% (inactive) and 104% (inactive)
same,viability,"[8]; at 0.0195 µM, OCI-C5x cells, without rucaparib",112% (inactive) and 98.4% (active)
same,viability,"[8]; at 0.0195 µM, OCI-P5x cells, with rucaparib 20 µM, 100% = cells with rucaparib alone",94.9% (active) and 104% (inactive)
same,viability,"[8]; at 0.0195 µM, OCI-P5x cells, without rucaparib",95% (active) and 94.1% (active)
same,viability,"[8]; at 0.0781 µM, OCI-C5x cells, with rucaparib 10 µM, 100% = cells with rucaparib alone",123% (inactive) and 97.7% (active)
same,viability,"[8]; at 0.0781 µM, OCI-C5x cells, without rucaparib",115% (inactive) and 101% (inactive)
same,viability,"[8]; at 0.0781 µM, OCI-P5x cells, with rucaparib 20 µM, 100% = cells with rucaparib alone",95% (active) and 100% (inactive)
same,viability,"[8]; at 0.0781 µM, OCI-P5x cells, without rucaparib",96.1% (active) and 97.9% (active)
same,viability,"[8]; at 0.313 µM, OCI-C5x cells, with rucaparib 10 µM, 100% = cells with rucaparib alone",120% (inactive) and 104% (inactive)
same,viability,"[8]; at 0.313 µM, OCI-C5x cells, without rucaparib",110% (inactive) and 103% (inactive)
same,viability,"[8]; at 0.313 µM, OCI-P5x cells, with rucaparib 20 µM, 100% = cells with rucaparib alone",100% (inactive) and 103% (inactive)
same,viability,"[8]; at 0.313 µM, OCI-P5x cells, without rucaparib",96.2% (active) and 101% (inactive)
same,viability,"[8]; at 1.25 µM, OCI-C5x cells, with rucaparib 10 µM, 100% = cells with rucaparib alone",118% (inactive) and 105% (inactive)
same,viability,"[8]; at 1.25 µM, OCI-C5x cells, without rucaparib",115% (inactive) and 106% (inactive)
same,viability,"[8]; at 1.25 µM, OCI-P5x cells, with rucaparib 20 µM, 100% = cells with rucaparib alone",95.6% (active) and 99.9% (active)
same,viability,"[8]; at 1.25 µM, OCI-P5x cells, without rucaparib",95.1% (active) and 100% (inactive)
same,viability,"[8]; at 5 µM, OCI-C5x cells, with rucaparib 10 µM, 100% = cells with rucaparib alone",133% (inactive) and 131% (inactive)
same,viability,"[8]; at 5 µM, OCI-C5x cells, without rucaparib",124% (inactive) and 134% (inactive)
same,viability,"[8]; at 5 µM, OCI-P5x cells, with rucaparib 20 µM, 100% = cells with rucaparib alone",84.6% (active) and 98.4% (active)
same,viability,"[8]; at 5 µM, OCI-P5x cells, without rucaparib",89.8% (active) and 103% (inactive)
same,remaining NAD,[9],10 nM (inactive)
same,z-score,[6],-1.09 (inactive) and -0.785 (inactive)
CC(N)C12CC3CC(CC(C3)C1)C2 (stereo unspecified),outcome,[1],inactive
same,outcome,[2],inactive
same,outcome,[3],inactive
same,remaining NAD,[9],10 nM (inactive)
same,luciferase signal,[10],48 AU (inactive)
same,z-score,[6],1.03 (inactive) and -0.17 (inactive) and -0.24 (inactive)
same,inhibition,"[11]; at 0.5 µM, stronger effect = higher value",6% (inactive)
same,inhibition,"[11]; measured here: combination with BGB IC20, at 0.005 µM",-16.1%
same,inhibition,"[11]; measured here: combination with BGB IC40, at 0.005 µM",-38.1%
same,inhibition,[11]; [15],-30.6%
same,inhibition,"[11]; measured here: combination with cisplatin, at 0.5 µM, stronger effect = higher value",9.24%
same,inhibition,"[11]; measured here: combination with cisplatin, at 5 µM, stronger effect = higher value",-22.9%
same,inhibition,"[12]; BGB combo, at 5 µM",-28.3%
same,inhibition,[12]; at 0.5 µM,-32.5% (inactive)
same,inhibition,"[12]; cisplatin combo, at 5 µM",-20.2%
same,inhibition,"[12]; measured here: with BGB IC20 combination, at 0.5 µM",-33.5%
same,inhibition,"[12]; measured here: with cisplatin IC20 combination, at 0.5 µM",-23.6%
same,inhibition,"[12]; single agent, at 5 µM",-36.9%
same,inhibition,"[13]; BGB IC20 combo, at 0.005 µM",-4.5%
same,inhibition,"[13]; BGB IC40 combo, at 0.005 µM",-19.4%
same,inhibition,"[13]; BGB IC40 combo, at 0.05 µM",-14.2%
same,inhibition,[13]; at 0.5 µM,-43.5% (inactive)
same,inhibition,"[13]; cisplatin combo, at 0.05 µM",-17.4%
same,inhibition,"[13]; cisplatin combo, at 0.5 µM",-54.1%
same,inhibition,"[13]; cisplatin combo, at 5 µM",-42.4%
same,inhibition,"[13]; measured here: 5 uM single agent, at 5 µM",12.3%
same,inhibition,[14]; at 0.5 µM,-32.9% (inactive)
same,inhibition,[14]; [15],-22.2%
same,inhibition,"[14]; measured here: combination with cisplatin, at 0.5 µM",-47.8%
same,inhibition,"[14]; measured here: combination with cisplatin, at 5 µM",-25.5%
